What all share (format): functional
The target in experiment [1] is Solute carrier family 2, facilitated glucose transporter member 1 (Homo sapiens) (UniProt P11166). Put plainly: ST_JUDE_LEISH: Cytotoxicity at 2uM final concentration against transgenic Leishmania Mexicana promastigotes LmGLUT1 that are glucose transport deficient and complemented with the human glucose transporter GLUT1. Activity is measured by DNA content using SYBR green in vitro.

In experiment [2] the target is Hexose transporter 1 (Plasmodium falciparum) (UniProt O97467). Put plainly: ST_JUDE_LEISH: Cytotoxicity at 2uM final concentration against transgenic Leishmania Mexicana promastigotes LmPfHT that are glucose transport deficient and complemented with the Plasmodium falciparum hexose transporter. Activity is measured by DNA content using SYBR green in vitro.
The target of experiment [3] is Glucose transporter (Leishmania mexicana) (UniProt O61059). Nature of the experiment: ST_JUDE_LEISH: Cytotoxicity at 2uM final concentration against transgenic Leishmania Mexicana promastigotes LmGT2 that are glucose transport deficient and complemented with the L. Mexicana glucose transporter 2. Activity is measured by DNA content using SYBR green in vitro.

Solute carrier family 2, facilitated glucose transporter member 1 (Homo sapiens), sequence (P11166 whole entry): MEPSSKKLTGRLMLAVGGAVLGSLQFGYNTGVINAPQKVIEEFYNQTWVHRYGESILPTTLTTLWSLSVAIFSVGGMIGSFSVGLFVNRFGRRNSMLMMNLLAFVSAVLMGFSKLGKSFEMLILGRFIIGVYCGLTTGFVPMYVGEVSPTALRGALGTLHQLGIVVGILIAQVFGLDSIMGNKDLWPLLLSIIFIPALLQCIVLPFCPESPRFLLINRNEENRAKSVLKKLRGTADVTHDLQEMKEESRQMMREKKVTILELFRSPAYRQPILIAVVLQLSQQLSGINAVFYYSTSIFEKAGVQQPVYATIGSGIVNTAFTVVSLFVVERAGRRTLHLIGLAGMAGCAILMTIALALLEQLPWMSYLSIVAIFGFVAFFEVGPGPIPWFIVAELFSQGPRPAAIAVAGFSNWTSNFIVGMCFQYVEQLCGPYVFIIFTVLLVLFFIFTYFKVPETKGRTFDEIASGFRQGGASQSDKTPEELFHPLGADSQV

What is called inhibition is the drop in the measured response relative to a control, in per cent. Consider `Cc1cc2c(cc1C(F)(F)F)N(C(=O)Nc1cccc(C(=O)NC3CCN(Cc4ccccc4)CC3)c1)CC2`, for which the inhibition turned out to be 2.13% in experiment [1], 3.38% in experiment [2] and 3.16% in experiment [3].
The matching figures for `Cc1ccccc1C1CCN(C2CCC(NC(=O)c3ccc(-c4ccccc4)s3)CC2)CC1` (stereo not given): 1.32%, 0.48% and 0.02%.
Turning to `CCc1cccc(OCCCON2C(=N)N=C(N)NC2(C)C)c1`, the figures for the inhibition in experiment [1], in experiment [2] and in experiment [3] were 7.55%, 9.83% and 8.16%, respectively.
For `CC(Cl)=CCc1c(C)nc2c(ccc3ccccc32)c1O`, the inhibition in experiment [1] came out at 4.44%; in experiment [2], 3.06%; in experiment [3], 3.58%.
Regarding `O=C(NCCc1ccc(F)cc1)c1ccc(N2CCN(c3ccncc3)CC2)nc1`, the inhibition is 2.72% in experiment [1], 0.74% in experiment [2] and -4.35% in experiment [3].
As for `Cc1[nH]cnc1-c1cccc(NC(=O)c2cc3ccccc3s2)c1`, the inhibition in experiment [1] is -1.01%; in experiment [2], -1.53%; in experiment [3], -0.35%.
On the same counts, the results for `Clc1ccc(-c2nc(-c3ccncc3)c[nH]2)cc1Cl` are 0.68%, 0.78% and -0.87%.
On the same counts, the results for `FC(F)(F)c1cccc(CCNc2nccc(NCc3ccc(Cl)cc3Cl)n2)c1` are 9.74%, 6.08% and 1.55%.
As to `COc1ccc2nccc([C@@H](O)CN3CCC(NC(=O)C(c4ccsc4)N4CCN(c5ccccc5)CC4)CC3)c2c1` (stereo not given in full), the results for the inhibition in experiment [1], in experiment [2] and in experiment [3] were 4.17%, 3.07% and 1.54%, respectively.
In the case of `COc1ccccc1CNC(=O)c1cc(OC)c(OC)cc1NC(=O)c1cccs1`, the figures for the inhibition in experiment [1], in experiment [2] and in experiment [3] were 10.5%, 6% and 4.4%, respectively.
Turning to `Cc1ccc(-c2nc(Nc3ccncc3)c3ccccc3n2)s1`, the results for the inhibition in experiment [1], in experiment [2] and in experiment [3] were 5.34%, 3.16% and 0.88%, respectively.
In the case of `O=S(=O)(NCCN1CCCC1)c1ccc(-c2cccc(CNCc3ccc(F)cc3)c2)cc1F`, the figures for the inhibition in experiment [1], in experiment [2] and in experiment [3] were 3.24%, 5.71% and 4.01%, respectively.
As to `OC(c1ccc(Cl)cc1)(c1ccc(Cl)cc1)C(c1ccc(Cl)cc1)n1ccnc1` (stereo not given), the figures for the inhibition in experiment [1], in experiment [2] and in experiment [3] were 8.37%, 4.21% and 2.69%, respectively.
The matching figures for `COc1cccc(NC(=O)N2CCOC(CCN3CCC4(CCc5ccccc54)CC3)(c3ccc(Cl)c(Cl)c3)C2)c1` (stereo not given): 7.21%, 8% and 1.65%.
Consider `CC1CCN(CC[C@H]2CCCN2S(=O)(=O)c2cccc(NC(=O)c3ccc(-c4ccc(Cl)cc4)o3)c2)CC1`, for which the inhibition in experiment [1] is -0.33%; in experiment [2] it was 1.69%; in experiment [3], -0.14%.
Consider `O=C(NCc1ccc(C(F)(F)F)cc1)c1cccc(-c2nnc(-c3cccc(-c4cncnc4)c3)o2)c1`, for which the inhibition was determined as 9.91% in experiment [1], 4.62% in experiment [2] and 4.68% in experiment [3].
`COc1ccc(Cn2c(SCc3ccc(C)cc3)nc3cc(OC)c(OC)cc3c2=N)cc1Cl`: the inhibition in experiment [1] was -0.1%; in experiment [2], -4.17%; in experiment [3], -2.37%.
On to `COc1ccc2ncc(F)c(CCN3CCC[C@H](CNCc4ccc5c(n4)NC(=O)CS5)C3)c2n1`, for which the results for the inhibition in experiment [1], in experiment [2] and in experiment [3] were 5.76%, 5.3% and 0.75%, respectively.
Regarding `O=C(Nc1cccc(C(F)(F)F)c1)N1CCOC(CCN2CCC3(CCc4ccccc43)CC2)(c2ccc(Cl)c(Cl)c2)C1` (stereo not given), the inhibition in experiment [1] came out at 5.08%; in experiment [2], 4.51%; in experiment [3] it was 2.55%.
On to `N#Cc1cccc(C(=O)Nc2cccc(-c3ccc(C(=O)NCCCN4CCOCC4)cc3)c2)c1`, for which the inhibition in experiment [1] was 6.85%; in experiment [2], 5.61%; in experiment [3], 5.11%.
Take `N#Cc1ccc(-c2nc3c(N4CCCC4)cccc3n2CCNCc2ccccc2)cc1`: the inhibition in experiment [1] was 12.3%; in experiment [2], 11%; in experiment [3], 11.8%.
As to `COc1ccc2nccc([C@@H](O)CN3CCC(NCc4ccc5c(c4)sc(=O)n5C)CC3)c2c1`, the inhibition was -0.15% in experiment [1], 0.84% in experiment [2] and -1.7% in experiment [3].
For `CCNC(=O)c1cc(S(=O)(=O)N2CCN(c3ccccn3)CC2)cs1`, the values for the inhibition in experiment [1], in experiment [2] and in experiment [3] were 0.14%, -0.21% and 2.62%, respectively.
Take `N=C(N)NN=Cc1c2ccccc2c(Cl)c2cc(Cl)ccc12`: the inhibition worked out at 62.5% in experiment [1], 26.4% in experiment [2] and 29.3% in experiment [3].
The matching figures for `O=C(Nc1ccc(Cn2ncc(N3CCCNCC3)c(Cl)c2=O)cc1)Nc1cccc(C(F)(F)F)c1`: 0.62%, 1.58% and -2.08%.
Turning to `Cc1cc(NCc2ccc(F)cc2)nc2cc(O)ccc12`, the inhibition in experiment [1] was 2.81%; in experiment [2] it was 3.64%; in experiment [3], 1.59%.
The matching figures for `CC(=O)N1N=C(c2ccc(Cl)cc2)Sc2c1nc(C1CCCCC1)n2C(C)=O`: -0.67%, 0.1% and -0.39%.
On the same counts, the results for `c1ccc2c(C3CCN(CCCCOc4ccc5c(c4)CCN(C4CCC4)CC5)CC3)c[nH]c2c1` are -2.06%, 3.7% and 4.47%.
The matching figures for `CCNc1cc(C(=O)N[C@@H](Cc2ccccc2)[C@H](O)CNC(C)(C)c2cccc(OC)c2)cc(N2CCCC2=O)c1`: 0.14%, 1.76% and -0.62%.
Regarding `CCc1ccc(O)c(-c2cc(C(=O)Nc3cccnc3)[nH]n2)c1`, the inhibition in experiment [1] was found to be 1.69%; in experiment [2] it was 0.53%; in experiment [3], 2.29%.
Regarding `COc1ccc2nccc(NC(=O)C3(O)CCC(NCc4ncc5c(c4Cl)OCCO5)CC3)c2n1` (stereo not given), the results for the inhibition in experiment [1], in experiment [2] and in experiment [3] were 7.91%, 8.5% and 2.13%, respectively.
With `COc1ccccc1-c1sccc1C(=O)NC1(c2cc(Cl)cc(Cl)c2)CCCC1`, the inhibition in experiment [1] was 1.22%; in experiment [2], 0.95%; in experiment [3], 4.85%.
Take `CN(C)[C@@H]1C(O)=C(C(N)=O)C(=O)[C@@]2(O)C(O)=C3C(=O)c4c(O)ccc(C#Cc5ccccn5)c4C[C@H]3C[C@@H]12`: the figures for the inhibition in experiment [1], in experiment [2] and in experiment [3] were 1.83%, -0.62% and 0.74%, respectively.
On to `C[C@H](Nc1nc(C(Oc2ccccc2)c2ccccc2)nc2[nH]ncc12)c1ccccc1` (stereo not given in full), for which the inhibition in experiment [1] was 3.69%; in experiment [2], 1.72%; in experiment [3], 0.54%.
With `O=S(=O)(NCCN1CCCC1)c1ccc(-c2cccc(CNCc3ccc(F)cc3)c2)cc1`, the figures for the inhibition in experiment [1], in experiment [2] and in experiment [3] were 1.16%, 1.09% and -0.22%, respectively.

For the origin of these results see ChEMBL document CHEMBL3433997, “St. Jude Leishmania screening dataset” (2016).
